In all, about 5,500 compounds went through this assay and about 2,000 (36%) were called active. Another 18% or so got no clear call; they are omitted. Rule as the data show it: active = normalized growth mostly below about 0.91 (no sharp cut-off); inconclusive = no clear call, values can overlap the other calls; inactive = mostly above about 0.92. Some of the results follow.
Assay: chemical genetic growth profiling, strain panel (AID 1159580);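 also: tested at 20 µM; growth read once vehicle control cultures reached saturation at 30 °C; 1 = growth at the plate median or of vehicle wells; lower values mean less growth of the strain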
Conditions: growth OD

Measured: normalized growth

NS(=O)(=O)c1cc2c(cc1C(F)(F)F)NC(Cc1ccccc1)NS2(=O)=O (centres undefined)
inactive: S. cerevisiae deletion strains, locus YJR066W, strain TOR1, stronger effect = lower value 0.949 | S. cerevisiae deletion strains, locus YKL009W, strain mrt4, stronger effect = lower value 0.983 | S. cerevisiae deletion strains, locus YKL068W, stronger effect = lower value 1 | S. cerevisiae deletion strains, locus YKL085W, strain MDH1 (second series), stronger effect = lower value 0.999 | S. cerevisiae deletion strains, locus YKL085W, strain MDH1, stronger effect = lower value 0.999 | S. cerevisiae deletion strains, locus YKL160W, strain elf1, stronger effect = lower value 0.977 | S. cerevisiae deletion strains, locus YKL190W, strain CNB1, stronger effect = lower value 1 | S. cerevisiae deletion strains, locus YKR001C, strain vps1, stronger effect = lower value 0.982 | S. cerevisiae deletion strains, locus YKR026C, strain gcn3, stronger effect = lower value 0.998 | S. cerevisiae deletion strains, locus YKR091W, strain srl3, stronger effect = lower value 0.982 | S. cerevisiae deletion strains, locus YLL001W, strain dnm1, stronger effect = lower value 0.981 | S. cerevisiae deletion strains, locus YLL026W, stronger effect = lower value 0.991 | S. cerevisiae deletion strains, locus YLL041C, strain sdh2, stronger effect = lower value 0.985 | S. cerevisiae deletion strains, locus YLR027C, strain aat2, stronger effect = lower value 0.985 | S. cerevisiae deletion strains, locus YLR039C, strain RIC1, stronger effect = lower value 1.04 | S. cerevisiae deletion strains, locus YLR058C, strain SHM2, stronger effect = lower value 1 | S. cerevisiae deletion strains, locus YLR102C, strain apc9, stronger effect = lower value 1.01 | S. cerevisiae deletion strains, locus YLR113W, strain HOG1, stronger effect = lower value 0.983 | S. cerevisiae deletion strains, locus YLR221C, strain rsa3, stronger effect = lower value 0.973 | S. cerevisiae deletion strains, locus YLR258W, strain gsy2, stronger effect = lower value 0.993 | S. cerevisiae deletion strains, locus YLR262C, strain YPT6 (second series), stronger effect = lower value 0.987 | S. cerevisiae deletion strains, locus YLR262C, strain YPT6, stronger effect = lower value 1.01 | S. cerevisiae deletion strains, locus YLR268W, strain sec22, stronger effect = lower value 0.999 | S. cerevisiae deletion strains, locus YLR320W, strain mms22, stronger effect = lower value 0.957 | S. cerevisiae deletion strains, locus YLR330W, strain CHS5, stronger effect = lower value 1.01 | S. cerevisiae deletion strains, locus YLR342W, strain FKS1 (second series), stronger effect = lower value 1.06 | S. cerevisiae deletion strains, locus YLR342W, strain FKS1, stronger effect = lower value 0.988 | S. cerevisiae deletion strains, locus YLR357W, strain rsc2, stronger effect = lower value 0.978 | S. cerevisiae deletion strains, locus YLR370C, strain arc18, stronger effect = lower value 0.983 | S. cerevisiae deletion strains, locus YLR371W, strain rom2, stronger effect = lower value 1.01 | S. cerevisiae deletion strains, locus YLR384C, strain iki3, stronger effect = lower value 0.986 | S. cerevisiae deletion strains, locus YLR418C, strain cdc73, stronger effect = lower value 1.01 | S. cerevisiae deletion strains, locus YML016C, strain PPZ1, stronger effect = lower value 1.01 | S. cerevisiae deletion strains, locus YML032C, strain rad52, stronger effect = lower value 0.983 | S. cerevisiae deletion strains, locus YML120C, strain ndi1, stronger effect = lower value 0.981 | S. cerevisiae deletion strains, locus YML124C, strain tub3, stronger effect = lower value 1 | S. cerevisiae deletion strains, locus YMR058W, strain fet3, stronger effect = lower value 0.97 | S. cerevisiae deletion strains, locus YMR078C, strain ctf18, stronger effect = lower value 1 | S. cerevisiae deletion strains, locus YMR125W, strain sto1, stronger effect = lower value 1.01 | S. cerevisiae deletion strains, locus YMR129W, stronger effect = lower value 0.992 | S. cerevisiae deletion strains, locus YMR205C, strain PFK2, stronger effect = lower value 0.978 | S. cerevisiae deletion strains, locus YMR223W, strain ubp8, stronger effect = lower value 1.02 | S. cerevisiae deletion strains, locus YMR231W, strain pep5, stronger effect = lower value 1 | S. cerevisiae deletion strains, locus YMR307W, strain GAS1, stronger effect = lower value 1.06 | S. cerevisiae deletion strains, locus YNL067W, strain RPL9B, stronger effect = lower value 0.985 | S. cerevisiae deletion strains, locus YNL071W, strain lat1, stronger effect = lower value 0.994 | S. cerevisiae deletion strains, locus YNL153C, strain GIM3, stronger effect = lower value 0.975 | S. cerevisiae deletion strains, locus YNL183C, strain NPR1, stronger effect = lower value 0.927 | S. cerevisiae deletion strains, locus YNL209W, strain ssb2, stronger effect = lower value 0.993 | S. cerevisiae deletion strains, locus YNL233W, strain BNI4, stronger effect = lower value 0.993 | S. cerevisiae deletion strains, locus YNL248C, strain rpa49, stronger effect = lower value 0.996 | S. cerevisiae deletion strains, locus YNL250W, strain rad50, stronger effect = lower value 1.01 | S. cerevisiae deletion strains, locus YNL271C, strain bni1, stronger effect = lower value 1.01 | S. cerevisiae deletion strains, locus YNL298W, strain CLA4, stronger effect = lower value 1.02 | S. cerevisiae deletion strains, locus YNL307C, strain MCK1, stronger effect = lower value 1.01 | S. cerevisiae deletion strains, locus YNL322C, strain KRE1 (second series), stronger effect = lower value 0.992 | S. cerevisiae deletion strains, locus YNR049C, strain mso1, stronger effect = lower value 0.986 | S. cerevisiae deletion strains, locus YNR052C, strain pop2, stronger effect = lower value 1.01 | S. cerevisiae deletion strains, locus YOL006C, strain TOP1, stronger effect = lower value 0.953 | S. cerevisiae deletion strains, locus YOL012C, strain htz1 0.78 | S. cerevisiae deletion strains, locus YOL147C, strain pex11, stronger effect = lower value 1.01 | S. cerevisiae deletion strains, locus YOR001W, strain rrp6, stronger effect = lower value 0.997 | S. cerevisiae deletion strains, locus YOR061W, strain CKA2, stronger effect = lower value 1 | S. cerevisiae deletion strains, locus YOR069W, strain VPS5, stronger effect = lower value 1.01 | S. cerevisiae deletion strains, locus YOR070C, strain gyp1, stronger effect = lower value 0.999 | S. cerevisiae deletion strains, locus YOR080W, strain dia2, stronger effect = lower value 0.982 | S. cerevisiae deletion strains, locus YOR083W, strain WHI5, stronger effect = lower value 0.969 | S. cerevisiae deletion strains, locus YOR106W, strain vam3, stronger effect = lower value 0.958 | S. cerevisiae deletion strains, locus YOR136W, strain idh2, stronger effect = lower value 0.992 | S. cerevisiae deletion strains, locus YOR144C, strain elg1, stronger effect = lower value 0.998 | S. cerevisiae deletion strains, locus YOR184W, strain ser1, stronger effect = lower value 0.998 | S. cerevisiae deletion strains, locus YOR231W, strain MKK1, stronger effect = lower value 0.987 | S. cerevisiae deletion strains, locus YOR265W, strain rbl2, stronger effect = lower value 0.988 | S. cerevisiae deletion strains, locus YOR270C, strain vph1, stronger effect = lower value 0.956 | S. cerevisiae deletion strains, locus YOR290C, strain snf2, stronger effect = lower value 0.964 | S. cerevisiae deletion strains, locus YOR316C, strain cot1, stronger effect = lower value 1.01 | S. cerevisiae deletion strains, locus YPL051W, strain arl3, stronger effect = lower value 0.998 | S. cerevisiae deletion strains, locus YPL055C, strain LGE1, stronger effect = lower value 0.934 | S. cerevisiae deletion strains, locus YPL078C, strain atp4, stronger effect = lower value 0.988 | S. cerevisiae deletion strains, locus YPL106C, strain sse1, stronger effect = lower value 0.952 | S. cerevisiae deletion strains, locus YPL240C, strain hsp82, stronger effect = lower value 0.998 | S. cerevisiae deletion strains, locus YPL241C, strain CIN2, stronger effect = lower value 1.01 | S. cerevisiae deletion strains, locus YPL256C, strain CLN2, stronger effect = lower value 0.976 | S. cerevisiae deletion strains, locus YPR119W, strain clb2, stronger effect = lower value 1.01 | S. cerevisiae deletion strains, locus YPR141C, strain kar3, stronger effect = lower value 1.01 | S. cerevisiae deletion strains, locus YPR163C, strain tif3, stronger effect = lower value 1.01 | S. cerevisiae deletion strains, locus YPR167C, strain met16, stronger effect = lower value 1.01 | S. cerevisiae deletion strains, strain wtn01, stronger effect = lower value 1.01 | S. cerevisiae strains, strain wild type, stronger effect = lower value 1
